Test results: PMC5540273 (PLoS ONE, 2017)

Each molecule was assayed on BTK. Conditions: concentration: 1 μM,replicates: in singlicate; n = 1.
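Also: KINOMEscan kinase panel screen.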

| Structure (SMILES) | %Inh |
| --- | --- |
| Cc1cccc2c(-c3ccncc3)c(-c3ccc(F)cc3)nn12.Cl [GW461487] | 0% |
| N#Cc1cccc(C(=O)NC2CCN(c3ccnc(Nc4ccc(F)cc4)n3)C2)c1 (stereo not drawn) [GSK1379708] | 0% |
| Cc1n[nH]c2cc(Nc3ccnc(Nc4cccc(CN5CCOCC5)c4)n3)ccc12 [GW682569] | 60% |
| Nc1nccc(-c2ccc3c(N)n[nH]c3c2)n1 [GSK1034945] | 0% |
| C[C@@H]1CNc2c(sc3ccc4nc(-c5ccc(O)cc5)ccc4c23)C(=O)N1 | 0% |
| COc1cccc(C2=C(Nc3cccc(Cl)c3)C(=O)NC2=O)c1 [SB-341556] | 0% |
| CCn1c(-c2nonc2N)nc2cncc(Br)c21 [SB-738004] | 47% |
| COc1cc2c(Nc3ccc(NC(=O)c4ccccc4)cc3)ncnc2cc1OCCCN1CCOCC1 [GSK301329] | 0% |
| O=C1NCCc2[nH]c(-c3ccncc3)cc21 | 0% |
| Cc1ccc(Nc2ccnc(Nc3ccc4c(c3)CS(=O)(=O)C4)n2)cc1O.Cl [GW579362] | 100% |
| O=C(Nc1n[nH]c2cc(-c3ccco3)ccc12)C1CC1 [SB-737447] | 0% |
| CN(c1cccc(CNc2nc(Nc3ccc4c(c3)CC(=O)N4)ncc2C(F)(F)F)c1)S(C)(=O)=O | 0% |
| Cc1ccc(C(=O)Nc2ccc(Oc3ccc4nc(NC(=O)C5CC5)cn4c3)c(F)c2)c(=O)n1-c1ccccc1 | 0% |
| COC(=O)c1cccc(NC(=O)NC2CCN(c3ccnc(NCc4ccc(F)cc4)n3)CC2)c1 [GSK1379860] | 0% |
| Cl.c1ccc(Oc2ccc(Nc3ccnc4cc(-c5ccc(CN6CCNCC6)o5)ccc34)cc2)nc1 [GW567142] | 76% |
| O=C(NCC1CC1)c1ccc(-c2cc(C(=O)NC3CC3)ccc2F)cc1 [GW810445] | 0% |
| C[C@@H](Oc1cc(-n2cnc3cc(-c4cnn(C)c4)ccc32)sc1C(N)=O)c1ccccc1Cl [GSK580432] | 0% |
| CC(C)c1nc(-c2cccc(NS(=O)(=O)c3ccccc3)c2)c(-c2ccnc(Nc3ccc4c(c3)CN(C)CC4)n2)s1 [GSK1649598] | 84% |
| C[C@@H](Oc1cc(-n2cnc3ccc(-c4ccncc4)cc32)sc1C(N)=O)c1ccccc1Cl [GSK483724] | 0% |
| CCn1c(-c2nonc2N)nc2cncc(CNC3CCNCC3)c21.Cl [SB-747651] | 14% |
| CC(C)S(=O)(=O)N1CCN(Cc2ccc3c(c2)nc(NC(=O)c2ccsc2)n3C[C@H](O)c2ccccc2)CC1 [GW635815] | 0% |
| COc1cc(Nc2nccc(N3CCC(NC(=O)c4cccc(C#N)c4)C3)n2)cc(OC)c1OC (stereo not drawn) [GSK1379751] | 0% |
| Cc1ccc(CC(=O)N2CCc3cc(-c4cn(C)c5ncnc(N)c45)ccc32)cc1 [GSK2634758] | 15% |

These molecules were tested on BUB1. Conditions: concentration: 1 μM,replicates: in singlicate; n = 1.

| Structure (SMILES) | %Inh |
| --- | --- |
| CS(=O)c1ccc(-c2coc3ccc(-c4n[nH]c(=O)o4)cc23)cc1 (stereo not drawn) | 14% |
| O=C(Nc1cccc(Oc2ccc3nccn3n2)c1)Nc1cccc(C(F)(F)F)c1 | 7% |
| CCNCC(Cc1ccccc1)NC(=O)c1cc(Br)c(-c2ccnc3[nH]ccc23)s1.Cl.Cl (stereo not drawn) [GSK1383280] | 31% |
| COC(=O)Nc1nc2cc(Oc3ccc(NC(=O)Nc4cc(C(F)(F)F)ccc4Cl)cc3)ccc2[nH]1.Cl [GW697465] | 67% |
| COc1cc2nccc(Nc3ccc(Oc4ccccc4)cc3)c2cc1OC.Cl [GI261656] | 31% |
| Cc1ccc2c(-c3ccnc(Nc4ccc(C(F)(F)F)cc4)n3)cnn2n1 [GW819776] | 6% |
| O=C(Nc1ccccc1)c1cccc(Oc2ccc3nccn3n2)c1 | 0% |
| C[C@@H](Oc1cc(-n2cnc3cc(-c4ccncc4)ccc32)sc1C(N)=O)c1ccccc1Cl [GSK479719] | 23% |
| CS(=O)(=O)Nc1ccc(-c2ccnc3[nH]ccc23)cc1 [GSK993273] | 35% |
| NC(=O)c1ccc(-c2cc3ncnc(SCC(=O)O)c3s2)cc1 | 18% |
| CN(c1ccc2c(c1)nc(NCc1ccc(F)cc1)n2C)c1ccnc(Nc2ccc(CS(C)(=O)=O)cc2)n1.Cl [GW813244] | 50% |
| Cn1ccc2ncnc(Oc3ccc(NC(=O)Nc4cccc(C(F)(F)F)c4)c(F)c3)c21 | 0% |
| CCOC(=O)N1CCC(n2cnc(-c3ccc(F)cc3)c2-c2ccnc(N)n2)CC1 [SB-219952] | 0% |
| Cc1cccc2c(-c3ccncc3)c(-c3ccc(F)cc3)nn12.Cl [GW461487] | 52% |
| N#Cc1cccc(C(=O)NC2CCN(c3ccnc(Nc4ccc(F)cc4)n3)C2)c1 (stereo not drawn) [GSK1379708] | 31% |
| Cc1n[nH]c2cc(Nc3ccnc(Nc4cccc(CN5CCOCC5)c4)n3)ccc12 [GW682569] | 36% |
| Cn1cc(-c2cccc3c(N)c(C(N)=O)nnc23)cn1 | 32% |
| Nc1nccc(-c2ccc3c(N)n[nH]c3c2)n1 [GSK1034945] | 73% |
| C[C@@H]1CNc2c(sc3ccc4nc(-c5ccc(O)cc5)ccc4c23)C(=O)N1 | 58% |

| Structure (SMILES) | %Inh |
| --- | --- |
| COc1cccc(C2=C(Nc3cccc(Cl)c3)C(=O)NC2=O)c1 [SB-341556] | 23% |
| CCn1c(-c2nonc2N)nc2cncc(Br)c21 [SB-738004] | 93.7% |
| COc1cc2c(Nc3ccc(NC(=O)c4ccccc4)cc3)ncnc2cc1OCCCN1CCOCC1 [GSK301329] | 10% |
| O=C1NCCc2[nH]c(-c3ccncc3)cc21 | 20% |
| Cc1ccc(Nc2ccnc(Nc3ccc4c(c3)CS(=O)(=O)C4)n2)cc1O.Cl [GW579362] | 99.3% |
| O=C(Nc1n[nH]c2cc(-c3ccco3)ccc12)C1CC1 [SB-737447] | 0% |
| CN(c1cccc(CNc2nc(Nc3ccc4c(c3)CC(=O)N4)ncc2C(F)(F)F)c1)S(C)(=O)=O | 2% |
| Cc1ccc(C(=O)Nc2ccc(Oc3ccc4nc(NC(=O)C5CC5)cn4c3)c(F)c2)c(=O)n1-c1ccccc1 | 0% |
| COC(=O)c1cccc(NC(=O)NC2CCN(c3ccnc(NCc4ccc(F)cc4)n3)CC2)c1 [GSK1379860] | 21% |
| Cl.c1ccc(Oc2ccc(Nc3ccnc4cc(-c5ccc(CN6CCNCC6)o5)ccc34)cc2)nc1 [GW567142] | 38% |
| O=C(NCC1CC1)c1ccc(-c2cc(C(=O)NC3CC3)ccc2F)cc1 [GW810445] | 22% |
| C[C@@H](Oc1cc(-n2cnc3cc(-c4cnn(C)c4)ccc32)sc1C(N)=O)c1ccccc1Cl [GSK580432] | 27% |
| CC(C)c1nc(-c2cccc(NS(=O)(=O)c3ccccc3)c2)c(-c2ccnc(Nc3ccc4c(c3)CN(C)CC4)n2)s1 [GSK1649598] | 82% |
| C[C@@H](Oc1cc(-n2cnc3ccc(-c4ccncc4)cc32)sc1C(N)=O)c1ccccc1Cl [GSK483724] | 41% |
| CCn1c(-c2nonc2N)nc2cncc(CNC3CCNCC3)c21.Cl [SB-747651] | 48% |
| CC(C)S(=O)(=O)N1CCN(Cc2ccc3c(c2)nc(NC(=O)c2ccsc2)n3C[C@H](O)c2ccccc2)CC1 [GW635815] | 13% |
| COc1cc(Nc2nccc(N3CCC(NC(=O)c4cccc(C#N)c4)C3)n2)cc(OC)c1OC (stereo not drawn) [GSK1379751] | 61% |
| Cc1ccc(CC(=O)N2CCc3cc(-c4cn(C)c5ncnc(N)c45)ccc32)cc1 [GSK2634758] | 12% |
